Reference: PubChem BioAssay
“And” between values parts separate entries of the source, which are not always exact repeats. Equal entries are not always repeated. Records with an inconclusive call do not appear. The source made the active and inactive calls. Unless noted, no cut-off is given here; in the data, nearly all actives have AC50 up to about 23 µM.

Tests used:
[1] = EMT-state selective cytotoxicity in co-culture – imaging, PC-3E GFP, TEM4-18 mCherry, primary screen (AID 1345086;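 active = compounds killing one labelled cell type while sparing the other, by normalised counts and ratio limits, not self-fluorescent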;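 for all read-outs here: cells exposed to compound for 72 h before imaging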;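 for red/green cell ratio (normalised): normalised mesenchymal count divided by normalised epithelial count so high means epithelial killing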); details: PC-3E GFP / TEM4-18 mCherry co-culture, imaging cell counts, at 1 µM; for red/green cell ratio (normalised): actives lie on both sides, counts scaled to control wells, 1 = unselective
[2] = viability loss in pontine glioma line – cell-based, JHH-DIPG-1, MIPE4.0, CellTiter-Glo, qHTS, dose response (AID 1347062; cut-off not given, nearly all actives have AC50 up to about 27 µM;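 for AC50: cells exposed to compound for two days before readout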); details: JHH-DIPG-1 viability, CellTiter-Glo ATP luminescence
[3] = viability loss in pontine glioma line – cell-based, SU-DIPG-IV, MIPE4.0, CellTiter-Glo, qHTS, dose response (AID 1347063; cut-off not given, nearly all actives have AC50 up to about 30 µM;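 note: compound exposure lasted 48 hours before the viability readout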); details: CellTiter-Glo ATP luminescence
[4] = viability loss in pontine glioma line – cell-based, SU-DIPG-XVII, MIPE5.0, CellTiter-Glo, qHTS, dose response (AID 1347060; cut-off not given, nearly all actives have AC50 up to about 26 µM;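 for AC50: cells exposed to compound for 48 hours before viability readout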); details: CellTiter-Glo ATP luminescence
[5] = viability loss in pontine glioma line – cell-based, SU-DIPG-XIII, MIPE5.0, CellTiter-Glo, qHTS, dose response (AID 1347064); details: CellTiter-Glo ATP luminescence;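 for AC50: cells exposed to compound for 48 hours before the viability read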
[6] = viability loss in pontine glioma line – cell-based, SU-DIPG-XIII, MIPE4.0, CellTiter-Glo, qHTS, dose response (AID 1347061; cut-off not given, nearly all actives have AC50 up to about 37 µM;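 note: cells exposed to compound for 48 hours before readout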); details: CellTiter-Glo ATP luminescence
[7] = test system: Aerobactin synthetase IucA (Klebsiella pneumoniae); test: inhibition of K. pneumoniae IucA enzyme – biochemical, Tocris library, absorbance (AID 1345561; call rule not given here;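 note: 100% = enzyme without compound and 0% = no enzyme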); details: purified IucA enzyme assay, absorbance (OD) read-out; stronger effect = lower value;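 tested at 8 µM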
[8] = measured here: epithelial PC-3E GFP cell survival
[9] = measured here: mesenchymal TEM4-18 mCherry cell survival

COc1ccc(C(=O)CC(=O)c2ccc(C(C)(C)C)cc2)cc1
red/green cell ratio (normalised) [1]: 1.31 (inactive) | normalised cell number [1, 8]: 0.9 | normalised cell number [1, 9]: 1.18 | AC50 [2]: 3.72 µM (active) | AC50 [3]: 5.26 µM (active)

C#C[C@]1(O)CC[C@H]2[C@@H]3CCc4cc(O)ccc4[C@H]3CC[C@@]21C
AC50 [4]: 16.6 µM (active) | outcome [5]: inactive

Cc1onc(-c2ccccc2Cl)c1C(=O)N[C@@H]1C(=O)N2[C@@H]1SC(C)(C)[C@@H]2C(=O)O
red/green cell ratio (normalised) [1]: 1.1 (inactive) | normalised cell number [1, 8]: 1.34 | normalised cell number [1, 9]: 1.48 | outcome [6]: inactive | outcome [3]: inactive

CCN1CCN(C(=O)N[C@@H](C(=O)N[C@@H]2C(=O)N3C(C(=O)O)=C(CSc4nnnn4C)CS[C@H]23)c2ccc(O)cc2)C(=O)C1=O
AC50 [4]: 26.3 µM (active) | outcome [5]: inactive

C#C[C@]1(O)CC[C@H]2[C@@H]3CCc4cc(OC)ccc4[C@H]3CC[C@@]21C
outcome [2]: inactive | outcome [3]: inactive | outcome [5]: inactive

CO[C@@]12[C@H](COC(N)=O)C3=C(C(=O)C(C)=C(N)C3=O)N1C[C@@H]1N[C@@H]12
AC50 [4]: 0.417 µM (active) | AC50 [2]: 16.6 µM (active) | AC50 [3]: 0.469 µM (active) | AC50 [5]: 7.42 µM (active)

O=C(N[C@H](CO)[C@H](O)c1ccc([N+](=O)[O-])cc1)C(Cl)Cl
red/green cell ratio (normalised) [1]: 0.78 (inactive) | normalised cell number [1, 8]: 1.21 | normalised cell number [1, 9]: 0.95 | outcome [2]: inactive | outcome [3]: inactive

NC(N)=N/N=C/c1c(Cl)cccc1Cl
remaining activity [7]: 99.1% (inactive)

C[C@]12CC[C@@H]3c4ccc(O)cc4CC[C@H]3[C@@H]1C[C@@H](O)[C@@H]2O
outcome [5]: inactive

COC(=O)[C@@H]1[C@H]2C[C@H]3c4[nH]c5ccccc5c4CCN3C[C@@H]2CC[C@@H]1O
outcome [4]: inactive | outcome [6]: inactive | outcome [2]: inactive | outcome [5]: inactive

CC(=O)O[C@]1(C(C)=O)CC[C@H]2[C@@H]3C=C(Cl)C4=CC(=O)[C@@H]5C[C@@H]5[C@]4(C)[C@H]3CC[C@@]21C
AC50 [4]: 23.5 µM (active) | AC50 [2]: 23.5 µM (active) | AC50 [3]: 9.35 µM (active)

CCC(=O)O[C@]1(C(=O)SCF)[C@H](C)C[C@H]2[C@@H]3C[C@H](F)C4=CC(=O)C=C[C@]4(C)[C@@]3(F)[C@@H](O)C[C@@]21C
remaining activity [7]: 125% (inactive) | outcome [4]: inactive | outcome [2]: inactive | outcome [3]: inactive

Clc1ccc(C(c2ccccc2Cl)C(Cl)Cl)cc1 (stereo unspecified)
red/green cell ratio (normalised) [1]: 0.98 (inactive) | normalised cell number [1, 8]: 1.11 | normalised cell number [1, 9]: 1.08 | AC50 [3]: 16.6 µM (active) | AC50 [5]: 18.6 µM (active)

CC(C)(C)NC(=O)[C@H]1CC[C@H]2[C@@H]3CC[C@H]4NC(=O)C=C[C@]4(C)[C@H]3CC[C@]12C
outcome [4]: inactive | AC50 [6]: 11.8 µM (active)

CCn1cc(C(=O)O)c(=O)c2cc(F)c(N3CCNC(C)C3)c(F)c21 (stereo unspecified)
red/green cell ratio (normalised) [1]: 1.03 (inactive) and 0.91 (inactive) | normalised cell number [1, 8]: 1.03 and 1.1 | normalised cell number [1, 9]: 1.07 and 1 | outcome [2]: inactive | outcome [3]: inactive | outcome [5]: inactive

CC1(C)O[C@H]2CC(=O)OC[C@]23[C@H]2CC[C@@]4(C)[C@H](c5ccoc5)OC(=O)[C@H]5O[C@]54[C@]2(C)C(=O)C[C@@H]13
outcome [2]: inactive | outcome [3]: inactive

CC1(C)O[C@@H]2C[C@H]3[C@@H]4C[C@H](F)C5=CC(=O)C=C[C@]5(C)[C@@]4(F)[C@@H](O)C[C@]3(C)[C@]2(C(=O)CO)O1
outcome [4]: inactive | outcome [6]: inactive | outcome [2]: inactive | outcome [5]: inactive

COc1cc(/C=C/C(=O)CC(=O)/C=C/c2ccc(O)c(OC)c2)ccc1O
AC50 [3]: 30.3 µM (active) | AC50 [5]: 16.6 µM (active)

NC[C@H](O)c1ccc(O)c(O)c1
outcome [4]: inactive | outcome [3]: inactive

C[N+]1(C)[C@@H]2CC(OC(=O)[C@H](CO)c3ccccc3)C[C@H]1[C@@H]1O[C@@H]12 (stereo partly specified)
outcome [4]: inactive | outcome [6]: inactive | outcome [2]: inactive | outcome [3]: inactive | outcome [5]: inactive

CN(C)CCC=C1c2ccccc2C=Cc2ccccc21
red/green cell ratio (normalised) [1]: 1.06 (inactive) | normalised cell number [1, 8]: 1.13 | normalised cell number [1, 9]: 1.19 | outcome [6]: inactive | outcome [3]: inactive

COc1cnc(NS(=O)(=O)c2ccc(N)cc2)nc1
red/green cell ratio (normalised) [1]: 1.15 (inactive) | normalised cell number [1, 8]: 0.87 | normalised cell number [1, 9]: 0.99 | AC50 [2]: 2.96 µM (active)

C[C@@](Cc1ccc(O)c(O)c1)(NN)C(=O)O
remaining activity [7]: 93.6% (inactive)

C[C@H]1O[C@@H](n2cc(F)c(=O)[nH]c2=O)[C@H](O)[C@@H]1O
outcome [2]: inactive

CC(=O)O[C@H]1C[C@@H]2CC[C@@H]3[C@H](CC[C@@]4(C)[C@H]3C[C@H]([N+]3(C)CCCCC3)[C@@H]4OC(C)=O)[C@@]2(C)C[C@@H]1N1CCCCC1
outcome [4]: inactive | outcome [6]: inactive | outcome [2]: inactive | outcome [3]: inactive

CCOC(=O)O[C@]1(C(=O)OCCl)CC[C@H]2[C@@H]3CCC4=CC(=O)C=C[C@]4(C)[C@H]3[C@@H](O)C[C@@]21C
outcome [4]: inactive | outcome [6]: inactive | outcome [2]: inactive | outcome [5]: inactive

CCCCOc1ccc(CC(=O)NO)cc1
red/green cell ratio (normalised) [1]: 1.05 (inactive) | normalised cell number [1, 8]: 0.59 | normalised cell number [1, 9]: 0.61 | AC50 [6]: 23.5 µM (active) | AC50 [3]: 20.9 µM (active) | outcome [5]: inactive

CNC[C@H](O)c1ccc(O)c(O)c1
outcome [4]: inactive | outcome [6]: inactive | outcome [2]: inactive | outcome [3]: inactive | outcome [5]: inactive

O=c1[nH]c(=O)n([C@H]2C[C@H](O)[C@@H](CO)O2)cc1F
AC50 [6]: 13.2 µM (active) | AC50 [2]: 1.48 µM (active)

Cc1onc(-c2ccccc2)c1C(=O)N[C@@H]1C(=O)N2[C@@H]1SC(C)(C)[C@@H]2C(=O)O
outcome [6]: inactive | outcome [2]: inactive | outcome [3]: inactive

C=C[C@@]1(C)CC(=O)[C@]2(O)[C@@]3(C)[C@@H](O)CCC(C)(C)[C@@H]3[C@H](O)[C@H](OC(C)=O)[C@@]2(C)O1
remaining activity [7]: 113% (inactive)

Nc1ccc(S(N)(=O)=O)cc1
outcome [4]: inactive | outcome [6]: inactive | outcome [2]: inactive | outcome [3]: inactive | outcome [5]: inactive

C#C[C@]1(O)CC[C@H]2[C@@H]3[C@H](C)CC4=C(CCC(=O)C4)[C@H]3CC[C@@]21C
outcome [5]: inactive

Cc1cc(C(C)(C)C)cc(C)c1CC1=NCCN1
red/green cell ratio (normalised) [1]: 1.16 (inactive) | normalised cell number [1, 8]: 1.07 | normalised cell number [1, 9]: 1.24 | outcome [5]: inactive

NC(=O)c1ncn([C@@H]2O[C@H](CO)[C@@H](O)[C@H]2O)c1O
outcome [4]: inactive | outcome [6]: inactive | outcome [5]: inactive

Cc1cccc(N(C)C(=S)Oc2ccc3ccccc3c2)c1
red/green cell ratio (normalised) [1]: 1.19 (inactive) | normalised cell number [1, 8]: 1.22 | normalised cell number [1, 9]: 1.46 | outcome [2]: inactive | outcome [5]: inactive

CC(C)NC[C@@H](O)COc1cccc2ccccc12
remaining activity [7]: 109% (inactive)

CC(=O)N(O)CCCCCNC(=O)CCC(=O)N(O)CCCCCNC(=O)CCC(=O)N(O)CCCCCN
red/green cell ratio (normalised) [1]: 1.51 (inactive) | normalised cell number [1, 8]: 1.1 | normalised cell number [1, 9]: 1.67 | AC50 [5]: 7.42 µM (active)
